# The full list was thinned out, with hits kept by preference.
# Pf Dd2 inh = inhibitors of Plasmodium falciparum Dd2 growth; AID 1347417; P. falciparum Dd2 growth, SYBR Green, 72 h; Potency, µM (doses to about 28.9 µM), without a hit: top-dose activity, negative = inhibition, most hits filed as inhibitors; 4.3% of 120,000 active; active means well fitted inhibition curve with a large enough effect;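 further: plate controls were DMSO vehicle for no effect and reference drug for full effect; nearly all actives have a fitted effect of over 65% in size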
#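 Readout: SYBR Green fluorescence, 485 nm excitation, 535 nm emission, after ~16 h lysis at 37C. Before that, Dd2-infected red cells (2.5% hematocrit) grew 72 h with compound, 29 uM top final concentration.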
# * = called active by the depositor; i = inactive; [ ] = another dose, or the depositor's remark. Potency means the concentration at half of the fitted maximal effect.
SMILES,Pf Dd2 inh
CC1CCN(S(=O)(=O)c2ccc3nc(-c4cccnc4)cc(C(=O)NCCCOC(C)C)c3c2)CC1,i
Cc1cccc(N2CCN(c3nccc(-c4ccccn4)n3)CC2)n1,-13.5%
Cc1ccc(-n2ncc(C(=O)NC3CCCC3)c2C2CCN(C(=O)OC(C)(C)C)CC2)c(C)c1,10µM*
Cc1ccc(NC(=O)Nc2ccccc2)c(=O)n1CC(=O)N1CCN(c2ccccc2)CC1,i
O=C(C1CCN(S(=O)(=O)c2cccs2)CC1)N1CCN(c2cccc(Cl)c2)CC1,-14.9%
COC(=O)c1ccc(N2C[C@H]3OC(=O)N(Cc4ccccc4OC)[C@H]3C2)nc1,-5.8%
COCCOC1CN(C2CCN(S(=O)(=O)c3ccccc3)CC2)C12CCCCC2 (centres undefined),i
CCNC(=O)N[C@@H]1C=C[C@@H](c2c(C)nn(-c3ccc(C(C)(C)C)cc3)c2C)C1,-5.2%[44.1 µM]
O=C1Nc2ccccc2CC12CCCN2CC1CCOCC1 (centres undefined),-7.1%
COC(=O)c1ccccc1NC(=O)Cn1cccc1-c1nc(-c2ccccc2)no1,20.8%
CCOCCCNC(=O)CCc1cc2cc(C)ccc2[nH]c1=O,8.0%
CN1CCCCCC(O)c2cc(C(=O)NCc3nc4ccccc4n3C)ccc21 (centres undefined),i
Cc1ccc(C(=O)N[C@H]2CO[C@H]3[C@@H]2OC[C@@H]3n2nnnc2Oc2ccccc2)cc1,i
O=C1[C@H]2CN(Cc3ccc(Cl)cc3)C[C@H]2C(=O)N1CCc1ccccc1,-13.3%
O=C1[C@H]2CN(Cc3ccc(C(F)(F)F)cc3)C[C@H]2C(=O)N1CCc1ccccc1,i
O=C(N[C@H]1[C@H](O)[C@H](O)C[C@@H]1c1ccc(N2CCOCC2)nc1)c1ccc2c(c1)OCCO2,11.4%
CCc1nccn(Cc2nnc(C3CC(N)C3)n2CCOC)c1=O (centres undefined),2.8%
CCn1cc(S(=O)(=O)N2CCCCC2c2nc(-c3ccncc3)n[nH]2)cn1 (centres undefined),-9.7%
Cc1ccc(Cl)cc1N1CCN(C(=O)c2cnn(-c3ccc(Cl)cc3)c2C2CCNCC2)CC1,10µM*
COc1ccc(CCNC(=O)c2ccc(Nc3nc4ccccc4n4nnnc34)cc2)cc1OC,8.91µM*
COc1cccc(CC(=O)N2CCC3(CC2)OC(=O)N(Cc2ncccn2)C3(C)c2ccccc2)c1 (centres undefined),-4.3%
CCc1nc(CN2CCN(Cc3ccc(C)o3)C(CCO)C2)c(C)[nH]1 (centres undefined),-9.7%
Cc1ccc(C)c(CN2C(=O)c3ccccc3S(=O)(=O)c3ccc(C(=O)N4CCN(C)CC4)cc32)c1,5.01µM*
CC(=O)N1CC2(CCN(Cc3ccccn3)C2)Cc2ccccc21 (centres undefined),-1.0%
CC1CCN(c2nc3c(S(=O)(=O)c4ccc(Cl)cc4)nnn3c3ccsc23)CC1,22.4%
SMILES,Pf Dd2 inh
O=C(c1ccncc1)N1CCC(Oc2ccccc2-c2nc(-c3ccccc3)no2)C1 (centres undefined),-12.0%
CCOc1ccccc1NC(=O)c1c(NCc2ccc(OC)c(OC)c2OC)sc2c1CCC(C)C2 (centres undefined),i
COc1ccc(Cn2c(C3CCN(C(=O)c4ccc(F)cc4)CC3)n[nH]c2=O)cc1,i
COCCOCC(=O)N1Cc2ccccc2OC2(CCN(C)CC2)C1,i
CS(=O)(=O)c1ccc(O[C@H]2COCCN(Cc3ccccn3)C2)cc1,12.6%[44.1 µM]
COCC(=O)NC1CCC12CCN(Cc1ccc(C)o1)CC2 (centres undefined),-14.6%
CCN1C(=O)CCN(C(=O)CCC2CCCC2)CC12CCOCC2,-13.0%
O=C(CC1C(=O)NCCN1Cc1cccc(Oc2ccccc2)c1)NCc1ccoc1 (centres undefined),1.0%
O=C1NCCN1C1CCN(Cc2cncs2)CC1,2.5%[44.1 µM]
Cc1cn2nc(C(=O)NCCCc3ccccc3)cc2c(N2CCCC2)n1,i
COc1ccc(NC(=O)c2ccc(-c3nc(CSc4ccccc4)c(C)o3)cc2)cc1OC,i
O=C(Nc1ccc(Cl)cc1)c1ccc(Cn2ccn3nc4c(c3c2=O)CCCC4)cc1,8.91µM*
COc1ccc(-c2nc(CC3CCNC3)no2)cc1 (centres undefined),9.1%
CN1CC(c2ccccc2)CC2(CCN(C(=O)c3ccccc3)CC2)C1 (centres undefined),i
COc1ccc(CCNC(=O)Cn2cc(C(=O)c3ccc(F)cc3)c(=O)c3ccc(C)nc32)cc1OC,i
Cc1ccc(C2=NC3(CCN(C(=O)Cc4ccccc4Cl)CC3)ON2)cc1,11.2µM*
COc1cc2c(cc1OC)C(C[C@H]1CN(C(=O)c3cccn3C)CC[C@H]1CC(=O)O)=NCC2,0.0%
O=S(=O)(c1ccccc1C(F)(F)F)N1CCC(C2CCNC2)CC1 (centres undefined),i
Cc1cc(C(=O)N2CCC(c3nnc(Cn4ccnc4)n3C)CC2)on1,8.0%
Cc1ccc(CN2CCc3nc(N(C)Cc4cccnc4)[nH]c(=O)c3CC2)s1,62.0%[5.79 µM]
O=C(c1c[nH]c2ccccc12)N1CCC2(CNS(=O)(=O)c3cccnc3O2)C1 (centres undefined),i
CCOCCOC1CCN(S(=O)(=O)c2cccc(OC)c2)CC1,i
COCCN1C(=O)CS(=O)(=O)C12CCN(C(=O)Cc1cccc(F)c1)CC2,-17.3%
Cc1c(C(=O)OC2CCCCC2)[nH]c2c1C(=O)CC(c1ccccc1)C2 (centres undefined),-15.6%
CCc1ccccc1NC(=O)Nc1cccc(-c2ccc(N3CCOCC3)nn2)c1,-23.8%
SMILES,Pf Dd2 inh
CC1(c2ccccc2)N(Cc2ccccc2)C(=O)OC12CCN(C(=O)COc1ccccc1)CC2 (centres undefined),-17.1%
NCCO[C@H]1C[C@@H](O)C12CCN(C(=O)Cn1cnnn1)CC2,-8.1%
O=C(NCCc1ccccc1)C1CCCN(C2CCN(Cc3ccccc3F)CC2)C1 (centres undefined),i
CCc1noc(-c2cn(C3CCN(C(=O)c4ccc(F)cc4Cl)C3)nn2)n1 (centres undefined),i
COc1cccc(-c2n[nH]c3c2CC(=O)N(CC2CCOCC2)C3)c1OC,i
Cc1cccc(NC(=O)Cn2c(N(C)Cc3ccccc3)nc(C)cc2=O)c1,5.01µM*
COc1ccccc1NC(=O)Cn1c(C)ccc(NS(=O)(=O)c2ccccc2)c1=O,1.41µM*
CCCCCC(=O)N[C@H]1C[C@@H](Cc2cc(COc3ccccc3)on2)C1(C)C,11.2µM*
Cc1noc(C)c1C(=O)N1CCC2(CC1)CC(N[S+](C)(=O)[O-])c1ccccc12 (centres undefined),4.4%
COc1ccc(C(=O)N2CCC(Cc3nc(-c4ccccc4)no3)CC2)cc1F,i
Cc1nc([C@@H]2CN(C(=O)c3ccc(Br)o3)C[C@H]2C(N)=O)n[nH]1,-5.0%
COc1ccccc1N1CCN(C(=O)CSc2nc(-c3ccc(C(C)C)cc3)no2)CC1,0.355µM*
CCOC(=O)c1ccc(NC(=O)c2oc(=O)c3ccccc3c2-c2ccccc2)cc1,24.0%
CCOC(=O)c1c(C)sc(-c2c(-c3cc(C)ccc3C)[nH]c3c2c(=O)[nH]c(=O)n3C)c1O,-6.3%
O=C1CC[C@@H](CN(Cc2ccncc2)C(=O)c2ccc3nccn3c2)N1,6.4%
O=C1CC(c2noc(-c3cc(F)ccc3F)n2)CN1c1ccc(Cl)cc1 (centres undefined),32.2%
O=C(Cn1ccn2nc(-c3ccccc3)c(CO)c2c1=O)NCCC1=CCCCC1,i
CNC(=O)[C@@H]1CN(C(=O)CCc2ccccc2OC)C[C@H]1COC,3.6%
COC(=O)CNC(=O)c1nc(-c2ccccc2OC)c2cnccn12,10.3%
COc1ccc(S(=O)(=O)NC[C@H]2COCc3nc4cc(C)ccc4n32)cc1,-7.1%[44.1 µM]
COc1ccc(NC(=O)c2c(C)oc3ccc(O)c(CN4CCCCCC4)c23)cc1,2.82µM*
O=C(NC1CCCCC1)C1CN(S(=O)(=O)c2ccccc2F)CC12CCOCC2 (centres undefined),-17.7%

# Source: PubChem BioAssay
